Experimental data: PubChem BioAssay AID1159580 (chemical genetic matrix, 2015)
Hit rate of the full screen: of about 5,500 compounds, about 2,000 (36%) were called active. Inconclusive results (about 18%) are left out. Cut-off read from the data, not from the text of the source: active = normalized growth mostly below about 0.91 (no sharp cut-off); inconclusive = no clear call, values can overlap the other calls; inactive = mostly above about 0.92. The list shows a part of the results.

Experiment: chemical genetic growth profiling, strain panel (AID 1159580);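 note: tested at 20 µM; growth read once vehicle control cultures reached saturation at 30 °C; 1 = growth at the plate median or of vehicle wells; lower values mean less growth of the strain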
Settings: growth OD

Measured: normalized growth

CC(C)NCC(O)c1ccc2ccccc2c1 (stereo not drawn)
inactive: S. cerevisiae deletion strains, locus YJR066W, strain TOR1, stronger effect = lower value 0.936 | S. cerevisiae deletion strains, locus YJR075W, strain HOC1, stronger effect = lower value 1.02 | S. cerevisiae deletion strains, locus YKL009W, strain mrt4, stronger effect = lower value 0.998 | S. cerevisiae deletion strains, locus YKL068W, stronger effect = lower value 0.997 | S. cerevisiae deletion strains, locus YKL085W, strain MDH1 (second series), stronger effect = lower value 0.996 | S. cerevisiae deletion strains, locus YKL085W, strain MDH1, stronger effect = lower value 0.996 | S. cerevisiae deletion strains, locus YKL160W, strain elf1, stronger effect = lower value 0.994 | S. cerevisiae deletion strains, locus YKR001C, strain vps1, stronger effect = lower value 1.03 | S. cerevisiae deletion strains, locus YKR026C, strain gcn3, stronger effect = lower value 1 | S. cerevisiae deletion strains, locus YKR091W, strain srl3, stronger effect = lower value 1 | S. cerevisiae deletion strains, locus YLL001W, strain dnm1, stronger effect = lower value 1 | S. cerevisiae deletion strains, locus YLL026W, stronger effect = lower value 0.998 | S. cerevisiae deletion strains, locus YLL041C, strain sdh2, stronger effect = lower value 0.998 | S. cerevisiae deletion strains, locus YLR027C, strain aat2, stronger effect = lower value 1 | S. cerevisiae deletion strains, locus YLR039C, strain RIC1, stronger effect = lower value 1.04 | S. cerevisiae deletion strains, locus YLR058C, strain SHM2, stronger effect = lower value 1.01 | S. cerevisiae deletion strains, locus YLR102C, strain apc9, stronger effect = lower value 0.988 | S. cerevisiae deletion strains, locus YLR113W, strain HOG1, stronger effect = lower value 1.05 | S. cerevisiae deletion strains, locus YLR221C, strain rsa3, stronger effect = lower value 1.02 | S. cerevisiae deletion strains, locus YLR258W, strain gsy2, stronger effect = lower value 0.996 | S. cerevisiae deletion strains, locus YLR262C, strain YPT6 (second series), stronger effect = lower value 0.984 | S. cerevisiae deletion strains, locus YLR262C, strain YPT6, stronger effect = lower value 1.07 | S. cerevisiae deletion strains, locus YLR268W, strain sec22, stronger effect = lower value 0.989 | S. cerevisiae deletion strains, locus YLR320W, strain mms22, stronger effect = lower value 1.01 | S. cerevisiae deletion strains, locus YLR330W, strain CHS5, stronger effect = lower value 1.01 | S. cerevisiae deletion strains, locus YLR342W, strain FKS1 (second series), stronger effect = lower value 1.03 | S. cerevisiae deletion strains, locus YLR342W, strain FKS1, stronger effect = lower value 0.999 | S. cerevisiae deletion strains, locus YLR357W, strain rsc2, stronger effect = lower value 0.984 | S. cerevisiae deletion strains, locus YLR370C, strain arc18, stronger effect = lower value 1.02 | S. cerevisiae deletion strains, locus YLR371W, strain rom2, stronger effect = lower value 0.989 | S. cerevisiae deletion strains, locus YLR384C, strain iki3, stronger effect = lower value 1 | S. cerevisiae deletion strains, locus YLR418C, strain cdc73, stronger effect = lower value 0.997 | S. cerevisiae deletion strains, locus YML016C, strain PPZ1, stronger effect = lower value 1 | S. cerevisiae deletion strains, locus YML032C, strain rad52, stronger effect = lower value 1.01 | S. cerevisiae deletion strains, locus YML120C, strain ndi1, stronger effect = lower value 0.991 | S. cerevisiae deletion strains, locus YML124C, strain tub3, stronger effect = lower value 0.991 | S. cerevisiae deletion strains, locus YMR058W, strain fet3, stronger effect = lower value 1 | S. cerevisiae deletion strains, locus YMR078C, strain ctf18, stronger effect = lower value 0.998 | S. cerevisiae deletion strains, locus YMR125W, strain sto1, stronger effect = lower value 0.982 | S. cerevisiae deletion strains, locus YMR129W, stronger effect = lower value 0.98 | S. cerevisiae deletion strains, locus YMR205C, strain PFK2, stronger effect = lower value 0.981 | S. cerevisiae deletion strains, locus YMR223W, strain ubp8, stronger effect = lower value 0.997 | S. cerevisiae deletion strains, locus YMR231W, strain pep5, stronger effect = lower value 1 | S. cerevisiae deletion strains, locus YMR307W, strain GAS1, stronger effect = lower value 1.06 | S. cerevisiae deletion strains, locus YNL067W, strain RPL9B, stronger effect = lower value 1.04 | S. cerevisiae deletion strains, locus YNL071W, strain lat1, stronger effect = lower value 1 | S. cerevisiae deletion strains, locus YNL153C, strain GIM3, stronger effect = lower value 1.05 | S. cerevisiae deletion strains, locus YNL183C, strain NPR1, stronger effect = lower value 0.968 | S. cerevisiae deletion strains, locus YNL209W, strain ssb2, stronger effect = lower value 1 | S. cerevisiae deletion strains, locus YNL233W, strain BNI4, stronger effect = lower value 1.04 | S. cerevisiae deletion strains, locus YNL248C, strain rpa49, stronger effect = lower value 0.998 | S. cerevisiae deletion strains, locus YNL250W, strain rad50, stronger effect = lower value 0.992 | S. cerevisiae deletion strains, locus YNL271C, strain bni1, stronger effect = lower value 1.01 | S. cerevisiae deletion strains, locus YNL298W, strain CLA4, stronger effect = lower value 1 | S. cerevisiae deletion strains, locus YNL307C, strain MCK1, stronger effect = lower value 0.994 | S. cerevisiae deletion strains, locus YNL322C, strain KRE1 (second series), stronger effect = lower value 1 | S. cerevisiae deletion strains, locus YNL322C, strain KRE1, stronger effect = lower value 1.01 | S. cerevisiae deletion strains, locus YNR049C, strain mso1, stronger effect = lower value 0.999 | S. cerevisiae deletion strains, locus YNR052C, strain pop2, stronger effect = lower value 0.997 | S. cerevisiae deletion strains, locus YOL012C, strain htz1 1.41 | S. cerevisiae deletion strains, locus YOL147C, strain pex11, stronger effect = lower value 1 | S. cerevisiae deletion strains, locus YOR001W, strain rrp6, stronger effect = lower value 1 | S. cerevisiae deletion strains, locus YOR061W, strain CKA2, stronger effect = lower value 1.01 | S. cerevisiae deletion strains, locus YOR069W, strain VPS5, stronger effect = lower value 1.01 | S. cerevisiae deletion strains, locus YOR070C, strain gyp1, stronger effect = lower value 1 | S. cerevisiae deletion strains, locus YOR080W, strain dia2, stronger effect = lower value 0.998 | S. cerevisiae deletion strains, locus YOR083W, strain WHI5, stronger effect = lower value 0.991 | S. cerevisiae deletion strains, locus YOR106W, strain vam3, stronger effect = lower value 1.04 | S. cerevisiae deletion strains, locus YOR136W, strain idh2, stronger effect = lower value 0.997 | S. cerevisiae deletion strains, locus YOR144C, strain elg1, stronger effect = lower value 0.99 | S. cerevisiae deletion strains, locus YOR184W, strain ser1, stronger effect = lower value 0.978 | S. cerevisiae deletion strains, locus YOR231W, strain MKK1, stronger effect = lower value 1.06 | S. cerevisiae deletion strains, locus YOR265W, strain rbl2, stronger effect = lower value 0.99 | S. cerevisiae deletion strains, locus YOR270C, strain vph1, stronger effect = lower value 1.02 | S. cerevisiae deletion strains, locus YOR290C, strain snf2, stronger effect = lower value 0.993 | S. cerevisiae deletion strains, locus YOR316C, strain cot1, stronger effect = lower value 0.992 | S. cerevisiae deletion strains, locus YPL051W, strain arl3, stronger effect = lower value 1.01 | S. cerevisiae deletion strains, locus YPL055C, strain LGE1, stronger effect = lower value 1.06 | S. cerevisiae deletion strains, locus YPL078C, strain atp4, stronger effect = lower value 1.01 | S. cerevisiae deletion strains, locus YPL106C, strain sse1, stronger effect = lower value 0.983 | S. cerevisiae deletion strains, locus YPL240C, strain hsp82, stronger effect = lower value 0.997 | S. cerevisiae deletion strains, locus YPL256C, strain CLN2, stronger effect = lower value 1.02 | S. cerevisiae deletion strains, locus YPR119W, strain clb2, stronger effect = lower value 0.99 | S. cerevisiae deletion strains, locus YPR141C, strain kar3, stronger effect = lower value 0.994 | S. cerevisiae deletion strains, locus YPR163C, strain tif3, stronger effect = lower value 0.99 | S. cerevisiae deletion strains, locus YPR167C, strain met16, stronger effect = lower value 0.989 | S. cerevisiae deletion strains, strain wtn01, stronger effect = lower value 1.03 | S. cerevisiae strains, strain wild type, stronger effect = lower value 1.01
